Results reported in PubChem BioAssay AID624483 (NMMLSC, 2012).
Values joined by “and” are separate entries in the source; they are usually repeats but may differ in a detail not shown here. Equal entries are not always repeated. Screen size: about 360,000 compounds; about 11,000 (3.1%) were called active. Not shown: some 2% with an inconclusive outcome. Rule as the data show it: active = fluorescence intensity above about 16000; inconclusive = no clear call, values can overlap the other calls; inactive = below that. Only a selection was taken, and actives are over-represented in it overall. A structure can be active in one record and inactive in another.

test: counter-screen for toxin protease inhibitors: compound fluorescence, primary screen, artefact control for toxin protease inhibitor project, biochemical, multiplex microsphere, HTS (AID 624483); details: compound autofluorescence counterscreen, microsphere flow cytometry; stronger effect = higher value

Compound | fluorescence intensity
Cc1nn(CC2CC2)c(=O)n1N(C)c1ncc(C(F)(F)F)cc1Cl | 4280 (inactive)
COC(C[C@@H](O)[C@H](C)[C@H](O)COCc1ccccc1)OC | 4260 (inactive)
CCc1nc2c(OCCOc3ccccc3)cccn2c1N(C)C(=O)c1ccc(OC)cc1 | 3960 (inactive)
O=C(CSc1nnc(-c2cnccn2)n1Cc1ccco1)c1ccc(Cl)c(Cl)c1 | 9950 (inactive)
CCCNC(=O)CSc1nc(Cc2ccccc2)nc2ccccc12 | 2990 (inactive)
O=C(Cn1cc(C(F)(F)F)ccc1=O)N/N=C/c1ccc(Cl)cc1Cl | 1980 (inactive)
O=C(NCCS(=O)(=O)N1CCN(c2ccc(F)cc2)CC1)c1ccc2c(c1)OCO2 | 4110 (inactive)
OCCC1CN(Cc2ccc3nsnc3c2)CCN1C1CCCCC1 (stereo not given) | 2180 (inactive)
COc1ccc(-c2nnn(Cc3nc(N)nc(N4CCCCC4)n3)n2)cc1 | 4610 (inactive)
O=C(CNS(=O)(=O)c1ccccc1)N1CCN(C(=O)c2ccco2)CC1 | 5790 (inactive)
CCCCc1nnc(NC(=O)CSc2nc(N)cc(=O)[nH]2)s1 | 4560 (inactive)
O=C(NCc1cccnc1)c1ccccc1NC(=O)c1c(F)cccc1F | 5910 (inactive)
CC(=O)Nc1ccc(SCC(=O)Nc2ccccc2Oc2ccccc2)cc1 | 2020 (inactive)
O=C(Cc1ccc(Br)cc1)NCCN1CCOCC1 | 4390 (inactive)
Cc1cccc(CN2CCN(C3CN(Cc4cn(Cc5ccccc5F)nn4)S(=O)(=O)C3)CC2)c1 (stereo not given) | 6290 (inactive)
COc1ccc(OC(C)C(=O)Nc2cccnc2)cc1 (stereo not given) | 23000 (active)
N=c1c2c3c(sc2nc2n1CCCCC2)CCCC3 | 2860 (inactive)
Clc1cccc(Cc2c(-c3cccc(Cl)c3)nc3ccc(Cl)cn23)c1 | 8680 (inactive)
CN[C@H]1C[C@H]2c3cc(Oc4ccccc4C)ccc3CCN2C(=O)[C@H]1[C@H](C)O | 5280 (inactive)
COc1cccc(OCC(=O)NNC(=O)c2cnccn2)c1 | 2360 (inactive)
O=C(O)Cc1ccc(NC(=O)c2cccs2)cc1 | 19700 (active)
CCC(C)NC(=O)CSC1=Nc2ccccc2C2=NC(CCC(=O)NCc3ccco3)C(=O)N12 (stereo not given) | 19500 (active)
COc1ccc(CNC(=O)CN2C(=O)NC3(CCCc4sccc43)C2=O)cc1 (stereo not given) | 5880 (inactive)

Compound | fluorescence intensity
CCOC(=O)c1cc2cc(C)ccc2[nH]1 | 4370 (inactive)
COC(=O)c1ccc2nc(-c3ccc(C)cc3)c(Cc3ccc(OC)cc3C)n2c1 | 7150 (inactive)
Cc1ccc(S(=O)(=O)/N=S(\C)C(C)C)cc1 (stereo not given) | 2730 (inactive)
CC(=O)Nc1cc(-c2ccc(N3CCN(C)CC3)cc2)cn2c(-c3cccc(C(=O)N(C)C)c3)cnc12 | 2910 (inactive)
OCCc1ccc(NCCc2ccco2)cc1 | 6000 (inactive)
Cn1c(CN2CCOCC2)nc2cc(NC(=O)c3ccc(Cl)cc3)ccc21 | 4450 (inactive)
COc1ccc(S(=O)(=O)N2CCC(C(=O)N3CCOCC3)CC2)cc1OC | 8730 (inactive)
CCOC(=O)C1CCCN(C(=O)c2ccc(N(C)C)cc2)CC1 (stereo not given) | 2830 (inactive)
C#CC(C)(C)NC(=O)CSc1nc2c(c(=O)n(C)c(=O)n2C)n1CCCC | 5580 (inactive)
COC(=O)c1ccc(CSc2nncn2N)cc1 | 4020 (inactive)
CC(=O)NC(=S)NNC(=O)c1ccc(Br)cc1 | 4310 (inactive)
Cc1ccc(S(=O)(=O)NCC(=O)N2CCOCCOCCOCCOCC2)cc1 | 3170 (inactive)
COc1ccc(-c2cc(C(=O)N3CCN(c4ccc(F)cc4)CC3)no2)cc1 | 6330 (inactive)
Cc1ccc(C(=O)C[n+]2cc(-c3ccccc3)n3c2CCCCC3)cc1 | 25100 (active) and 2670 (inactive)
CCOC(=O)N1CCC(NC(=O)Cc2cn(C)c3ccccc23)CC1 | 2810 (inactive)
Cc1ccc2nc(-c3ccc(SCC(=O)Nc4cc(C)on4)nc3)[nH]c2c1 | 2760 (inactive)
COc1ccc(-c2cc3nc(C)c(CCC(=O)NC(C)CCc4ccco4)c(C)n3n2)c(OC)c1 (stereo not given) | 3850 (inactive)
Cc1cc(C)c2nc(N(CCN(C)C)C(=O)/C=C/c3cccs3)sc2c1 | 4460 (inactive)
CC1(C(=O)NS(=O)(=O)c2cccc(F)c2)CCN1C(=O)Cc1ccc(Cl)cc1Cl (stereo not given) | 3750 (inactive)
CN(C)C(CNC(=O)c1ccc(OCc2cn3ccccc3n2)cc1)c1ccco1 (stereo not given) | 4090 (inactive)
NS(=O)(=O)c1ccc(CCNC(=O)c2ccc(Cl)c(S(=O)(=O)N3CCCCCC3)c2)cc1 | 4250 (inactive)
CNC(=S)NNC(=O)c1sccc1OCc1ccccc1 | 22300 (active)
O=c1cc(C(F)(F)F)[nH]c(=O)n1C1CCCCC1 | 24200 (active)

Compound | fluorescence intensity
COc1ccc(C)cc1NC(=O)CSc1ccc(Cl)cc1 | 2540 (inactive)
O=C(Cn1cc(/C=N/NC(=O)c2cccc(C(F)(F)F)c2)c2ccccc21)Nc1ccc(F)cc1 | 23300 (active)
CCCNC(=S)N1CCCC(c2nc3ccccc3[nH]2)C1 (stereo not given) | 4060 (inactive)
COc1ccc(-n2c(C)cc(C(=O)COC(=O)c3cc(OC)c(OC)cc3NC(=O)c3cccs3)c2C)cc1 | 2450 (inactive)
Cn1c(-c2ccc(F)cc2)cnc1SCC(=O)NCc1ccco1 | 9840 (inactive)
Cc1ccc(N=Cc2c(O)n(-c3nccs3)c(=O)c3ccccc23)c(C)c1 | 2410 (inactive)
CC1CCCN(C(=O)Cn2c(=O)oc3ccccc32)C1 (stereo not given) | 3850 (inactive)
CCCCC(O)C1=C[N+](=O)CC=C1 (stereo not given) | 4270 (inactive)
O=C(NN=Cc1ccccc1O)C(=O)NN=Cc1ccccc1O | 3880 (inactive)
Cc1nc2c(-c3ccc(F)cc3)c(C)nn2c(C)c1CCC(=O)NCc1ccco1 | 5410 (inactive)
COc1ccc(OC)c(C(O)c2ncc(-c3cccc(C(F)(F)F)c3)[nH]2)c1 (stereo not given) | 3890 (inactive)
O=C(OC1CC2CC1[C@H]1CCCCN1C2=O)N1CCOCC1 (stereo not given in full) | 5270 (inactive)
O=C(CCC(=O)OCc1ccc(Cl)cc1)Nc1ccccc1 | 2700 (inactive)
O=C1C(=O)N(c2ccccc2)c2ccccc21 | 22200 (active)
COc1ccc(S(=O)(=O)N(C)C)cc1NC(=O)CSc1ncccn1 | 2020 (inactive)
O=C(CC1CCCCC1)NCc1ccccc1 | 3670 (inactive)
O=C(CN1CCSCC1)N/N=C/c1ccc(F)cc1F | 23700 (active)
Cc1nnc(SCCCn2c(N3CCCCC3)nc3c2c(=O)[nH]c(=O)n3C)s1 | 20700 (active)
CCN(c1ccccc1)S(=O)(=O)c1ccc(NC(=O)C(C)(C)C)cc1 | 23900 (active)
c1ccc2[nH]c(-c3nc4ccccc4[nH]3)nc2c1 | 16500 (active)
Cc1cc(Nc2ccc(C(=O)N3CCCCC3)cc2)c2cccc(C)c2n1 | 3660 (inactive)
COc1ccc(C(=O)CC(=O)c2ccc(C)cc2)c(O)c1 | 4090 (inactive)
O=C(NCCCN1CCCCC1)c1ccc2c(c1)NC(=O)C(N1CCOCC1)S2 (stereo not given) | 20400 (active)

Compound | fluorescence intensity
O=C(CC[C@H]1O[C@@H](n2ccc(=O)[nH]c2=O)[C@H](O)[C@@H]1O)N[C@H](Cc1ccccc1)C(=O)NCc1ccco1 | 4020 (inactive)
COc1ccc(-c2ccc(C(=O)NCCN3CCOCC3)c3occc23)c(C)c1 | 3620 (inactive)
FC(F)(F)c1nnc2sc(-c3ccco3)nn12 | 22400 (active)
COc1ccccc1C(=O)NC(=S)Nc1ccccc1N1CCCCC1 | 5870 (inactive)
O=C(CNC(=O)c1ccccc1)NCC(=O)OCC(=O)c1ccccc1 | 5170 (inactive)
COC(=O)/C(NC(C)=O)=C(\C)c1ccc(Cl)cc1 | 17300 (active)
Nc1[nH]c(C(=O)c2ccccc2)c(-c2ccc(Br)cc2)c1C(=O)NC1CC1 | 4400 (inactive)
COc1ccc(C(C)=O)cc1COc1ccc(Cl)c(C)c1 | 5920 (inactive)
COc1cc(Cl)c(C)cc1NC(=O)CSc1nnc(-c2cccnc2)n1Cc1ccco1 | 20700 (active)
COc1ccc(NS(=O)(=O)c2ccc(C(=O)Nc3c(C)n(C)n(-c4ccccc4)c3=O)cc2)cc1 | 2940 (inactive)
CN1CCN(S(=O)(=O)c2ccc3[nH]cc(C(=O)O)c(=O)c3c2)CC1 | 21500 (active)
O=C(NCc1ccc(F)cc1)c1cc(C2CCCCN2C(=O)c2cccs2)on1 (stereo not given) | 3580 (inactive)
COc1ccccc1NC(=O)CC(NCCN(C)C)C(=O)O (stereo not given) | 15400 (inactive)
CCCCCCSc1nsc(N)n1 | 6410 (inactive)
CCc1nc2c(OCc3ccc(C(F)(F)F)cc3)cccn2c1N(C)C(=O)CC(C)C | 3820 (inactive)
CCc1ccccc1NC(=O)CSc1nnc(CCNC(=O)OC(C)(C)C)o1 | 6490 (inactive)
COc1ccc(O)c(/C=N/N=C/c2cccc([N+](=O)[O-])c2)c1 | 3450 (inactive)
CCOC(=O)CSc1nnc(CNC(=O)c2cccs2)n1-c1cc(OC)ccc1OC | 9680 (inactive)
Fc1ccc(N2N=C(c3cccs3)CC2c2ccco2)c(F)c1 (stereo not given) | 20900 (active)
CCCN(CCC)C(=S)Nc1cc(C(=O)OC)ccc1C(=O)OC | 2240 (inactive)
COc1ccccc1CNC(=O)c1cc(-c2cc(F)ccc2OC)n[nH]1 | 3700 (inactive)
